In the library only some 4.1% were active in any assay of this set; here they are far more common.
aSyn 5UTR inh – MLPCN primary screen, SNCA 5' untranslated region | alpha-synuclein 5'UTR reporter, inhibitor activity | inhibition, % (tested at 7.5 µM) | actives 0.82% (n = 300,000) | AID 1813, 2009; in the data active = inhibition above about 60%; inconclusive = no clear call, values can overlap the other calls;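 note: H4 neuroglioblastoma cells stably carrying SNCA 5'UTR luciferase fusion; 0% = DMSO wells and 100% = positive control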
Bfl-1 A1 inh – caspase 3/7 activation in MEF A1-2A-BIM cells, primary screen, A1 inhibitor project, cell-based, luminescence, HTS | caspase activation, % (no concentration beside the values) | actives 0.066% (n = 330,000) | Caspase-Glo 3/7 luminescence, 3 h; percent of clofoctol response, vehicle zero;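 active = over half of replicate activation scores above 10%, or exactly half above 10 with the replicate mean above 10; inconclusive = replicate mean below 10 yet half the replicates above 10; inactive = over half of replicates below 10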
CSC inhib – cancer stem cell viability inhibitors, primary screen, luminescence; cancer stem cell-like cells viability; inhibition, % at 7.5 µM; actives 1.1% (n = 300,000); AID 2717, 2010; in the data active = inhibition above about 75%; inconclusive = no clear call, values can overlap the other calls; tested in HMLE shEcad cells
Mdm2 MdmX PPI – inhibitors of human Mdm2-MdmX association, primary screen, cell-based, luminescence, split luciferase, SaOS-2, uHTS | Protein Mdm4 (Homo sapiens) + E3 ubiquitin-protein ligase Mdm2 (Homo sapiens), … | SaOS-2 split-luciferase Mdm2/MdmX complementation | inhibition, % at 8 µM | actives 3% (n = 330,000) | AID 485346, 2010;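 active = inhibition of at least 50% at 8 µM in the primary screen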
Beta apoptosis – inhibitors of cytokine-induced beta cell apoptosis, primary screen, luminescence. AID 435005, 2010. protection from apoptosis, % (concentration not given with the values). INS-1E cytokine-induced death, ATP luminescence, 48 h; percent of positive-control rescue, neutral wells zero. actives 0.8% (n = 300,000);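 active = Every replicate reaches about 75%, or at least half do and their mean reaches it too, limit read from the data; inconclusive = At least half of replicates reach the limit but their mean does not; inactive = Under half of replicates reach the limit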;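 note: 0% = cytokine-treated negative control wells and 100% = positive control rescue; higher means more ATP so stronger rescue from cytokine killing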
Mdm2 MdmX conf – Mdm2-MdmX complex disruptors, retested hits, confirmation, luminescence, single concentration. inhibition, % at 8 µM. actives 55% (n = 10,000). Mdm2-MdmX binding, luminescent assay. shares compounds with Mdm2 MdmX PPI. AID 489028, 2010; in the data active = inhibition above about 40%
FLuc counter – full-length luciferase signal inhibition, confirmation, counter-screen for Mdm2/MdmX interaction inhibitor project, cell-based, single concentration, SaOS-2. SaOS-2 full-length luciferase counterscreen, luminescence. inhibition, % at 8 µM. actives 77% (n = 6,200). shares compounds with Mdm2 MdmX PPI. AID 504607, 2011;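 active = mean inhibition at 8 µM reaching about 37%, which flags the compound as non-specific, limit read from the data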;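 note: p53-null SaOS-2 cells with luciferase driven by a doxycycline-inducible promoter; compound on cells about two nights before reading with doxycycline added after day one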
* = called active by the depositor; u = inconclusive; x = not tested or not shown.

SMILES	aSyn 5UTR inh	Bfl-1 A1 inh	CSC inhib	Mdm2 MdmX PPI	Beta apoptosis	Mdm2 MdmX conf	FLuc counter
S=c1[nH]nc(-c2cc(-c3ccccc3)n[nH]2)n1/N=C/c1ccccc1	-35	-1	-11	-8	-7	x	x
Cc1cccc2nc(COc3ccc(-c4ccccc4)cc3)cn12	-121	-9	52	63*	x	30	78*
COc1cccc(NC(=O)Nc2nnc(-c3ccccc3SCc3ccccc3)s2)c1	x	1	0	53*	34	33	x
COc1ccc(S(=O)(=O)Nc2ccccc2-c2nc3ccccc3[nH]c2=O)cc1	-13	0	-7	20	x	x	x
Cn1ncc2c(N3CCN(c4ccc(Cl)c(Cl)c4)CC3)ncnc21	9	0	66	92*	u	74*	99*
CC1=C(/C=C/C(C)=C/C=C/C(C)=C/C(=O)Nc2ccc(O)cc2)C(C)(C)CCC1	x	0	104*	87*	-1	8	x
COc1ccc(N2CCN(C(=S)NC(C)c3ccccc3)CC2)cc1 (stereo not given)	8	2	-5	0	-7	x	x
Fc1ccc(NC(=S)N/N=C/c2ccc(F)c(F)c2)cc1	-65	-1	-6	-11	-4	x	x
CC1CCCN(C(=O)c2ccc(S(=O)(=O)N3CCC(c4nc5ccccc5s4)CC3)cc2)C1 (stereo not given)	-14	0	25	16	39	x	x
COc1ccccc1/C=C/C(=O)c1cc(Br)ccc1OC(=O)c1ccco1	-15	2	3	55*	20	14	x
Cc1ccc(NC(=O)c2cc(C(=O)c3cc(Cl)ccc3O)cn(-c3ccc(C)cc3)c2=O)cc1	37	0	-6	88*	48	86*	44*
C/C(=N\Nc1nc(-c2ccccn2)nc2ccccc12)c1ccc(F)cc1	75*	0	82*	75*	87*	38	34
CCn1c(=O)c2cc(C(=O)NCCCOC)sc2c2ccccc21	-85	-2	31	64*	0	49*	103*
COc1cccc(-c2ncc3ccccc3c2COC(=O)c2ccc(F)cc2)c1	x	1	-1	26	2	x	x
COc1ccc2[nH]c3c(c2c1)CCN1C(=O)C(CC(=O)NCCN2CCOCC2)C[C@H](C(=O)N2CCOCC2)[C@@]31CCC1CCCC1 (stereo not given in full)	x	x	x	66*	x	-15	x
Cc1cc(=O)oc2cc(Oc3ccc([N+](=O)[O-])cc3[N+](=O)[O-])ccc12	-47	0	36	60*	-4	65*	52*
COc1ccc(/[N+]([O-])=C/c2ccoc2)cc1	x	-1	15	-19	-3	x	x
Cc1ccc(C)c(C(=O)Cn2ncc(Cl)c(Cl)c2=O)c1	13	0	56	97*	-12	84*	32
COc1ccccc1-c1sc2ccccc2c1-c1ccc(OCCN2CCOCC2)cc1	x	x	x	34	x	x	x
COc1cccc(CNCCc2c[nH]c3ccccc23)c1OCc1ccc(F)cc1	-15	1	15	68*	24	38	x
CC(C)(C)OC(=O)C[C@@H]1C/C=C\C[C@@H](CC(=O)N(CCO)Cc2ccccc2)C(=O)NC[C@H](c2ccccc2)OC1=O	x	0	22	60*	3	40*	71*
Cc1cc(NC2CCCCC2)nc(-c2ccccc2O)n1	-36	1	-2	18	-2	x	x
CN(C1CCCC1)C1CCN(C(=O)CNC(=O)/C=C/c2ccccc2)CC1	9	1	x	-32	0	x	x
CCOc1ccc(CNC(=O)C2CCN(C(=O)N3CC(C)Oc4ccccc43)CC2)cc1 (stereo not given)	3	0	-14	9	6	x	x
CCN1CCN(c2ncnc3c2c(-c2ccccc2)cn3-c2ccc(F)cc2)CC1	-19	0	-7	36	2	x	x
CCN(CC)c1ccc2nc3ccccc3[n+](CC)c2c1	59	-1	26	53*	99*	37	x
COc1ccc(C(=O)N2CCN(Cc3ccccc3)CC2)cc1[N+](=O)[O-]	12	1	-4	5	-1	x	x

Source: PubChem (several laboratories)
